Records with an inconclusive call do not appear. Calls of active or inactive are those of the source. Calls follow the shape of the dose curve; as a rule, active = well fitted curve in the direction sought with a large enough effect; inconclusive = small, poorly fitted or top-dose-only effect, or another doubt; inactive = no such curve, though single readings can be large; an effect the other way counts as inactive or inconclusive. Where a SMILES comes first, the peptide text is derived from it. The star is where a group is joined. Cbz = O=C(OCc1ccccc1)*; CH2F = FC*
Columns and labels:
[1] = system: CRL-7250; assay: Cytotoxic Profiling of Annotated Libraries Using Quantitative High-Throughput Screening (AID 1296008); details: Five cell lines viability, CellTiter-Glo ATP luminescence, 48-72 h; max response: stronger effect = lower value; also: nearly all actives have a fitted effect of over 60% in size; as to max response: % is scaled to controls: 0 for no effect and ±100 for the full control effect
In short: (§1)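 Cytotoxicity was measured as CellTiter-Glo ATP luminescence, read after 10 min at room temperature. Compound treatment of the cells lasted 48 or 72 hr at 37 degrees Celsius in a qHTS format.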

[2] = system: HEK293; assay: as above; details: Five cell lines viability, CellTiter-Glo ATP luminescence, 48-72 h; max response: stronger effect = lower value
In short: as §1

[3] = system: HaCat; assay: as above; details: Five cell lines viability, CellTiter-Glo ATP luminescence, 48-72 h; max response: stronger effect = lower value
In short: as §1

[4] = system: KB-3-1; assay: as above; details: Five cell lines viability, CellTiter-Glo ATP luminescence, 48-72 h; max response: stronger effect = lower value
In short: as §1

[5] = system: NIH3T3; assay: as above; details: Five cell lines viability, CellTiter-Glo ATP luminescence, 48-72 h; max response: stronger effect = lower value
In short: as §1

[6] = system: HACAT; assay: qHTS assay to identify novel small-molecules to repurpose for Merkel cell carcinoma treatment (AID 1296009); details: MCC and control cell lines, CellTiter-Glo viability, 72 h; at 44.8 µM (top of the series) unless noted; also: nearly all actives have a fitted effect of over 60% in size
In short: (§2)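 Cell viability, measured as CellTiter-Glo luminescence, was normalized between DMSO and no-cell wells. The cells had been exposed to 8- or 11-point compound dilutions for 72 hr at 37 degree celsius.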

[7] = system: NIH3T3; assay: as above; details: MCC and control cell lines, CellTiter-Glo viability, 72 h; at 44.8 µM (top of the series) unless noted
In short: as §2

[8] = system: C33A; assay: Primary qHTS to identify gynecologic anti-cancer compounds using libraries of approved drugs and bioactive compounds (AID 1345084); details: Gynecologic cancer cell panel viability, ATPlite luminescence, 48 h; series mostly up to 57.5 µM; also: % is scaled to controls: 0 for no effect and ±100 for the full control effect; nearly all actives have a fitted effect of over 55% in size
In short: (§3)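 Cells, 1,000 per well, were allowed to settle for 16 h at 37 C before compound addition. Five concentrations were tested for 48 h, and viability was read by ATPlite luminescence after 15 min at room temperature.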

[9] = system: CAOV3; assay: as above; details: Gynecologic cancer cell panel viability, ATPlite luminescence, 48 h; series mostly up to 57.5 µM
In short: as §3

[10] = system: CASKI; assay: as above; details: Gynecologic cancer cell panel viability, ATPlite luminescence, 48 h; series mostly up to 57.5 µM
In short: as §3

[11] = system: Es-2; assay: as above; details: Gynecologic cancer cell panel viability, ATPlite luminescence, 48 h; series mostly up to 57.5 µM
In short: as §3

[12] = system: HeLa; assay: as above; details: Gynecologic cancer cell panel viability, ATPlite luminescence, 48 h; series mostly up to 57.5 µM
In short: as §3

[13] = system: Hek293T; assay: as above; details: Gynecologic cancer cell panel viability, ATPlite luminescence, 48 h, control line for the selectivity index; series mostly up to 57.5 µM
In short: as §3

[14] = system: JEG-3; assay: as above; details: Gynecologic cancer cell panel viability, ATPlite luminescence, 48 h; series mostly up to 57.5 µM
In short: as §3

[15] = system: OV90; assay: as above; details: Gynecologic cancer cell panel viability, ATPlite luminescence, 48 h; series mostly up to 57.5 µM
In short: as §3

[16] = system: PA-1; assay: as above; details: Gynecologic cancer cell panel viability, ATPlite luminescence, 48 h; series mostly up to 57.5 µM
In short: as §3

O=C(O)c1cccc(C(=O)CCC2OC(n3cnc4c(=O)[nH]cnc43)C(O)C2O)c1 (stereo not drawn)
inactive: outcome [1] | max response [2] -2.52% | outcome [3] | max response [4] 3.59% | outcome [5] | outcome [6] inactive [at 17.4 µM] | outcome [7] inactive [at 17.4 µM] | Potency [8] | Potency [9] | outcome [10] | Potency [11] | Potency [12] | Potency [13] | Potency [14] | Potency [15] | Potency [16]

NC1(c2ccc(NC(=O)c3ccnc(-c4cc(C(=O)O)ccn4)c3)cc2)CC1
inactive: outcome [1] | max response [2] -8.28% | outcome [3] | outcome [4] | outcome [5] | outcome [6] | outcome [7] | Potency [8] | Potency [9] | outcome [10] | Potency [11] | Potency [12] | Potency [13] | Potency [14] | Potency [15]

COC(=O)CC[C@H](NC(=O)[C@H](CC(C)C)NC(=O)OCc1ccccc1)C(=O)N[C@@H](Cc1cnc[nH]1)C(=O)N[C@@H](CC(=O)OC)C(=O)CF (Cbz-LE(OMe)HD(OMe)-CH2F)
inactive: outcome [1] | max response [2] 2.63% | outcome [3] | outcome [4] | outcome [5] | outcome [6] inactive [at 9.27 µM] | outcome [7] inactive [at 9.27 µM] | activity change, negative = cytotoxicity [8] 16.8% [at 11.6 µM] | activity change, negative = cytotoxicity [9] 7.02% [at 11.6 µM] | activity change, negative = cytotoxicity [10] 26% [at 11.6 µM] | activity change, negative = cytotoxicity [11] 0.76% [at 11.6 µM] | activity change, negative = cytotoxicity [12] 6.25% [at 11.6 µM] | activity change, negative = cytotoxicity [13] 2.96% [at 11.6 µM] | activity change, negative = cytotoxicity [14] -14.9% [at 11.6 µM] | activity change, negative = cytotoxicity [15] 0.73% [at 11.6 µM] | activity change, negative = cytotoxicity [16] -3.2% [at 11.6 µM]

COc1ccc(N2CCN(CCCNC(=O)Cn3c(=O)c4cccn4c4c(C)ccnc43)CC2)cc1
inactive: max response [1] -6.16% | max response [2] -13.3% | outcome [3] | max response [4] 6.93% | outcome [5] | outcome [6] | outcome [7] | Potency [8] | Potency [9] | outcome [10] | Potency [11] | Potency [12] | Potency [13] | Potency [14] | Potency [15] | Potency [16]

C[C@]1(OC(=O)/C=C/c2ccc(O)cc2)C[C@@H](O)[C@]2(O)C=CO[C@@H](O[C@@H]3O[C@H](CO)[C@@H](O)[C@H](O)[C@H]3O)C12 (stereo partly drawn)
inactive: max response [1] 4.79% | max response [2] -2.23% | outcome [3] | max response [4] 6.86% | outcome [5] | outcome [6] inactive [at 17.4 µM] | outcome [7] inactive [at 17.4 µM] | Potency [8] | Potency [9] | outcome [10] | Potency [11] | Potency [12] | Potency [13] | Potency [14] | Potency [15] | Potency [16]

CC1OC(O[C@@H]2[C@H](O)[C@@H](OC3OC(CO)C(O)C(O)C3O)[C@H](OC(=O)[C@]34CCC(C)(C)C[C@H]3C3=CCC5[C@@]6(C)CC[C@H](O[C@@H]7O[C@H](C(=O)O)[C@@H](O)[C@H](O[C@@H]8OC[C@@H](O)[C@H](O)[C@H]8O)[C@H]7O[C@@H]7O[C@H](CO)[C@H](O)[C@H](O)[C@H]7O)[C@@](C)(C=O)C6CC[C@@]5(C)[C@]3(C)C[C@H]4O)O[C@@H]2C)C(O)C(O)C1OC1OCC(O)C(O)C1O (stereo partly drawn)
inactive: max response [1] -3.77% | max response [2] -1.1% | outcome [3] | outcome [4] | outcome [5] | outcome [6] inactive [at 4.96 µM] | outcome [7] inactive [at 4.96 µM] | activity change, negative = cytotoxicity [8] 2.44% [at 6.55 µM] | activity change, negative = cytotoxicity [9] 8.46% [at 6.55 µM] | activity change, negative = cytotoxicity [10] 4.43% [at 6.55 µM] | activity change, negative = cytotoxicity [11] -4.12% [at 6.55 µM] | activity change, negative = cytotoxicity [12] 23.9% [at 6.55 µM] | activity change, negative = cytotoxicity [13] 0.666% [at 6.55 µM] | activity change, negative = cytotoxicity [14] 2.9% [at 6.55 µM] | activity change, negative = cytotoxicity [15] -6.72% [at 6.55 µM] | activity change, negative = cytotoxicity [16] 8.3% [at 6.55 µM]

CC(=O)c1ccc(O[C@@H]2O[C@H](CO[C@@H]3OC[C@@H](O)[C@H](O)[C@H]3O)[C@@H](O)[C@H](O)[C@H]2O)cc1
inactive: outcome [1] | max response [2] -1.26% | outcome [3] | max response [4] 4.67% | outcome [5] | outcome [6] inactive [at 17.4 µM] | outcome [7] inactive [at 17.4 µM] | Potency [8] | Potency [9] | outcome [10] | Potency [11] | Potency [12] | Potency [13] | Potency [14] | Potency [15] | Potency [16]

C[C@@H]1O[C@@H](O[C@H]2[C@H](OC(=O)[C@]34CCC(C)(C)C[C@H]3C3=CCC5[C@@]6(C)C[C@@H](O)[C@@H](O)[C@@](C)(CO)C6[C@H](O)C[C@@]5(C)[C@]3(C)CC4)OC[C@H](O)[C@@H]2O)[C@H](O)[C@H](O)[C@H]1O[C@@H]1OC[C@@H](O)[C@H](O[C@H]2O[C@H](C)[C@@H](O)[C@H](O)[C@@H]2O)[C@H]1O (stereo partly drawn)
inactive: max response [1] 1.4% | max response [2] -0.607% | outcome [3] | max response [4] 8.34% | outcome [5] | outcome [6] inactive [at 9.27 µM] | outcome [7] inactive [at 9.27 µM] | activity change, negative = cytotoxicity [8] -5.04% [at 11.6 µM] | activity change, negative = cytotoxicity [9] 7.19% [at 11.6 µM] | activity change, negative = cytotoxicity [10] 15.8% [at 11.6 µM] | activity change, negative = cytotoxicity [11] 6.09% [at 11.6 µM] | activity change, negative = cytotoxicity [12] 13.1% [at 11.6 µM] | activity change, negative = cytotoxicity [13] -1.53% [at 11.6 µM] | activity change, negative = cytotoxicity [14] 3.24% [at 11.6 µM] | activity change, negative = cytotoxicity [15] 9.69% [at 11.6 µM] | activity change, negative = cytotoxicity [16] 12.4% [at 11.6 µM]

CC1(CO)CC(O)C2(C)CCC3(C)C(=CCC4C5(C=O)CCC(OC6OC(C(=O)O)C(O)C(O)C6OC6OC(C(=O)O)C(O)C(O)C6O)C(C)(C)C5CCC43C)C2C1 (stereo not drawn)
inactive: outcome [1] | max response [2] -10.9% | outcome [3] | outcome [4] | outcome [5] | outcome [6] inactive [at 9.27 µM] | outcome [7] inactive [at 9.27 µM] | activity change, negative = cytotoxicity [8] 4.08% [at 11.6 µM] | activity change, negative = cytotoxicity [9] 8.53% [at 11.6 µM] | activity change, negative = cytotoxicity [10] 5.93% [at 11.6 µM] | activity change, negative = cytotoxicity [11] 3.36% [at 11.6 µM] | activity change, negative = cytotoxicity [12] 7.21% [at 11.6 µM] | activity change, negative = cytotoxicity [13] -0.0914% [at 11.6 µM] | activity change, negative = cytotoxicity [14] 2.3% [at 11.6 µM] | activity change, negative = cytotoxicity [15] 0.842% [at 11.6 µM]

O=C(OCC1=C[C@@H](O)[C@@H]2C=CO[C@@H](O[C@@H]3O[C@H](CO)[C@@H](O)[C@H](O)[C@H]3O)[C@H]12)c1ccc(O)cc1
inactive: max response [1] -4.11% | max response [2] 1.2% | outcome [3] | max response [4] 1.69% | outcome [5] | outcome [6] inactive [at 17.4 µM] | outcome [7] inactive [at 17.4 µM] | Potency [8] | Potency [9] | outcome [10] | Potency [11] | Potency [12] | Potency [13] | Potency [14] | Potency [15] | Potency [16]
